Experimental data: PubChem BioAssay AID651640 (Broad Institute, 2012)
The whole screen tested about 350,000 compounds, of which about 6,000 (1.7%) were called active. About 5% were inconclusive and are not listed. Rule as the data show it: active = CPE inhibition above about 20% (passing the limit was not always enough); inconclusive = no clear call, values can overlap the other calls; tested in BHK-21 cells. Shown is part of a subset that was picked to be rich in actives.

Assay: protection of cells from dengue 2 killing – plate reader, single concentration, primary screen (AID 651640);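 also: 0% = median of neutral control wells and 100% = median of positive control wells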
Settings: DENV2-infected cells, cytopathic effect rescue, at 9.99 µM, hits give high values

Compound	CPE inhibition
C[C@@H]1CN([C@H](C)CO)C(=O)c2cc(C#CC3(O)CCCC3)cnc2O[C@H]1CN(C)C(=O)C1CCC1	35.8% (active)
CCCc1cn(CC[C@@H]2CC[C@@H](NS(=O)(=O)c3ccccc3Cl)[C@@H](CO)O2)nn1	-1.78% (inactive)
Cc1ccccc1NC(=O)Cc1nc(COC(=O)c2cccnc2Cl)cs1	5.7% (inactive)
COCC(=O)N1CC(=O)N2[C@H](C1)[C@@H](c1ccc(C#Cc3cccc(OC)c3)cc1)[C@@H]2CO	-1.66% (inactive)
O=C(C1CCCC1)N1[C@@H](CO)[C@@H](c2ccccc2)C12CN(Cc1ccc(F)cc1)C2	-1.84% (inactive)
C=CCOc1ccccc1CNn1c(C)n[nH]c1=S	25.4% (active)
CC(C)CNc1cccc2c1S(=O)(=O)N[C@H](C)CO2	2.95% (inactive)
C[C@H]1CN([C@@H](C)CO)C(=O)c2cccc(NC(=O)Nc3ccc(C(F)(F)F)cc3)c2O[C@H]1CN(C)CC1CCCCC1	-8.84% (inactive)
COc1ccc(-c2ccc([C@@H]3[C@@H](C#N)N(C(=O)C4CCC4)[C@@H]3CO)cc2)cc1	-14% (inactive)
COc1ccc(S(=O)(=O)Nc2ccc3c(c2)CC(=O)N([C@H](C)CO)C[C@H](C)[C@@H](CN(C)C(=O)NC(C)C)O3)cc1	21.3% (active)
C[C@@H]1CN([C@@H](C)CO)S(=O)(=O)c2ccc(Br)cc2O[C@@H]1CN(C)C(=O)CN(C)C	2.66% (inactive)
CO[C@H](CN(C)S(=O)(=O)c1ccc(Cl)cc1)[C@@H](C)CN(Cc1ccccc1Cl)[C@H](C)CO	2.31% (inactive)
CN1C[C@H]2[C@@H](c3ccccc31)[C@@H](CO)N2C(=O)Nc1ccccc1	58.5% (active)
C[C@@H]1CN([C@H](C)CO)C(=O)Cc2cc(NC(=O)Nc3ccc(C(F)(F)F)cc3)ccc2O[C@H]1CN(C)Cc1ccc(-c2ccccc2)cc1	-23% (inactive)
C[C@@H]1CN([C@H](C)CO)C(=O)c2cc(NC(=O)Nc3ccc4c(c3)OCO4)ccc2O[C@@H](C)CCCCO[C@@H]1CN(C)Cc1ccc2c(c1)OCO2	-24.7% (inactive)
CC(Oc1cccc(Cl)c1)C(=O)Nc1ccc(S(=O)(=O)Nc2ncccn2)cc1 (stereo not given)	2.3% (inactive)
CS(=O)(=O)N1[C@H](C#N)[C@H](c2ccc(C#CC3CC3)cc2)[C@H]1CO	4.72% (inactive)
C[C@H]1CN([C@@H](C)CO)C(=O)Cc2cc(NC(=O)Nc3ccc(C(F)(F)F)cc3)ccc2O[C@H]1CN(C)Cc1ccc(C(=O)O)cc1	16.5% (inactive)
COc1ccc(NC(=O)Nc2ccc3c(c2)C(=O)N([C@@H](C)CO)C[C@H](C)[C@@H](CN(C)C(=O)Nc2cccc4ccccc24)OCCCC[C@@H](C)O3)cc1	-3.89% (inactive)
O=C(NC(=S)Nc1ccc(Cl)cc1Cl)C1CC1	86.2% (active)
COc1ccc(C#Cc2ccc3c(c2)[C@]2(C(=O)N3)[C@H](C(=O)N3CCCCCCC3)[C@H]3C(=O)O[C@H](c4ccccc4)[C@H](c4ccccc4)N3[C@@H]2c2ccc(O)cc2)cc1	16.4% (inactive)
O=C1CCC/C=C/C[C@@H](CC(=O)N(CCO)Cc2ccccc2)C(=O)NC[C@H](c2ccccc2)O1	85.4% (active)

Compound	CPE inhibition
C[C@H]1CN([C@@H](C)CO)C(=O)c2c(c3ccccc3n2C)-c2ccccc2CO[C@H]1CN(C)Cc1ccc2c(c1)OCO2	-9.95% (inactive)
CN1c2ccc(Br)cc2[C@@H]2[C@@H](CCN2C(=O)C2CCCCC2)[C@H]1CO	8.19% (inactive)
CO[C@H]1CN(C)C(=O)c2ccc(NC(=O)c3cccc(F)c3)cc2OC[C@H](C)N(CC2CC2)C[C@@H]1C	-4.07% (inactive)
O=C(N[C@@H]1CC[C@@H](CCn2cc(-c3ccccn3)nn2)O[C@@H]1CO)c1ccccc1	-2.85% (inactive)
O=C(CN1CCOCC1)N1CCCCN2[C@@H](CO)[C@H](c3ccc(-c4ccccc4)cc3)[C@@H]2C1	-4.15% (inactive)
C[C@H](CO)N1C[C@H](C)[C@@H](CN(C)Cc2ccc(Oc3ccccc3)cc2)Oc2cc(-c3ccncc3)ccc2S1(=O)=O	-22.7% (inactive)
CCCNC(=O)N1C[C@@H](O)COC[C@H]2O[C@@H](CC(=O)NCCCN3CCOCC3)CC[C@@H]21	-1.62% (inactive)
C[C@H]1CN([C@@H](C)CO)C(=O)c2cc(NS(=O)(=O)c3cccs3)ccc2O[C@@H]1CN(C)C(=O)Nc1cccc2ccccc12	-2.31% (inactive)
CCCCCCN1CCN(C2CN(Cc3cn(Cc4ccc(F)cc4)nn3)S(=O)(=O)C2)CC1 (stereo not given)	-0.218% (inactive)
CCCC(=O)Nc1ccc2c(c1)C(=O)N(C)C[C@@H](OC)[C@H](C)CN(C(C)=O)[C@H](C)CO2	4.44% (inactive)
O=C1O[C@@H](c2ccccc2)[C@@H](c2ccccc2)N2[C@@H](c3ccccc3OCCO)[C@]3(C(=O)Nc4ccccc43)[C@@H](C(=O)N3CCCCCCC3)[C@H]12	0.314% (inactive)
C[C@H]1CN([C@@H](C)CO)C(=O)c2ccccc2-c2ccccc2CO[C@H]1CN(C)S(=O)(=O)c1cccc(C#N)c1	99.5% (active)
O=C(Cc1ccncc1)Nc1ccc2c(c1)[C@@H]1C[C@H](CC(=O)N3CCCCC3)O[C@H](CO)[C@@H]1O2	-1.67% (inactive)
O=C(NCc1ccncc1)c1ccc(NS(=O)(=O)c2cccc([N+](=O)[O-])c2)cc1	-0.812% (inactive)
N#C[C@@H]1[C@@H](c2ccc(C3=CCCC3)cc2)[C@@H](CO)N1C(=O)C1CCCC1	-3.68% (inactive)
CCN1CCN(C(=O)N(Cc2ccc(Cl)cc2)S(=O)(=O)c2ccc(C)cc2)CC1	-3.82% (inactive)
CCCNC(=O)C[C@H]1C[C@@H]2c3cc(NC(=O)COC)ccc3O[C@@H]2[C@@H](CO)O1	-2.37% (inactive)
COc1ccc2c3c(n(C)c2c1)[C@H](CO)N(C(=O)C1CCCC1)CC31CCN(C(=O)c2ccncc2)CC1	4.15% (inactive)
CCO[C@H]1OC(C(=O)O)=C[C@@H](C2CCCCC2)[C@@H]1CCCO	45.4% (active)
COc1ccc([C@H]2N[C@]3(CCCN(Cc4ccco4)C3=O)[C@H]3C(=O)N(C)C(=O)[C@@H]23)cc1	91.3% (active)
CO[C@H]1CN(C)C(=O)c2cc(NC(=O)C3CC3)ccc2OC[C@@H](C)NC[C@H]1C	-4.67% (inactive)
Cc1ccc(S(=O)(=O)N2C[C@@H](O)COC[C@@H]3O[C@@H](CC(=O)N[C@H]4CCN(Cc5ccccc5)C4)CC[C@H]32)cc1	-6.36% (inactive)

Compound	CPE inhibition
CCCCN1CC(C)(C)[C@H](CC(=O)Nc2ccc(Br)cc2)C1=O	6.43% (inactive)
O=C(Nc1ncccc1O)c1ccc(S(=O)(=O)N2CCCC2)cc1	-6.91% (inactive)
CCC(=O)N(C)C[C@@H]1Oc2cc(C#C[C@H](C)O)ccc2S(=O)(=O)N([C@@H](C)CO)C[C@H]1C	-5.73% (inactive)
CO[C@@H]1CN(C)C(=O)c2cc(NS(C)(=O)=O)ccc2OC[C@@H](C)N(C(=O)C2CCC2)C[C@@H]1C	23.4% (active)
O=C(NCc1ccncc1)c1cccc(NS(=O)(=O)c2ccc(F)c(F)c2)c1	41.4% (active)
NC(=O)c1ccc(Nc2ccc3nonc3c2[N+](=O)[O-])cc1	-0.407% (inactive)
Cc1ccc([C@H]2N[C@]3(CCCN(Cc4ccccc4)C3=O)[C@H]3C(=O)N(Cc4ccccc4)C(=O)[C@@H]23)cc1	12.7% (inactive)
CCC(=O)N(C)C[C@@H]1Oc2ncc(-c3ccccc3OC)cc2C(=O)N([C@@H](C)CO)C[C@@H]1C	-0.292% (inactive)
Cc1noc(C)c1NC(=O)Nc1ccc2c(c1)C(=O)N([C@@H](C)CO)C[C@H](C)[C@H](CN(C)Cc1ccc(C(=O)O)cc1)OCCCC[C@@H](C)O2	-4.14% (inactive)
O=C(C[C@H]1C[C@@H]2c3cc(NC(=O)CC4CC4)ccc3O[C@@H]2[C@@H](CO)O1)NCc1cc(F)ccc1F	-1.05% (inactive)
C[C@H](CO)N1C[C@H](C)[C@H](CN(C)C(=O)C2CCC2)Oc2ncc(C#CCc3ccccc3)cc2C1=O	-7.04% (inactive)
COCCn1c(SCC(=O)Nc2ccc(F)cc2F)nc2c(c1=O)SCC2	-1.37% (inactive)
C[C@H](CO)N1C[C@H](C)[C@@H](CN(C)S(=O)(=O)c2cccs2)OCc2ccccc2-c2ccccc2C1=O	0.48% (inactive)
Cc1ccc(S(=O)(=O)N(Cc2cccc([N+](=O)[O-])c2)C(=O)N2CCN(C)CC2)cc1	56.8% (active)
C[C@@H]1CN([C@H](C)CO)C(=O)c2cc(NC(=O)c3ccncc3)ccc2O[C@H]1CN(C)Cc1ccc(Oc2ccccc2)cc1	-0.0445% (inactive)
CO[C@@H]1CN(C)C(=O)c2ccc(NC(=O)c3ccccn3)cc2OC[C@@H](C)N(C(=O)C2CCCCC2)C[C@H]1C	-2.92% (inactive)
C[C@@H]1CN([C@H](C)CO)C(=O)c2cccc(NC(=O)Nc3ccc(F)cc3)c2O[C@@H]1CN(C)C(=O)Nc1ccc(C(F)(F)F)cc1	2.25% (inactive)
Cc1ccc(S(=O)(=O)N(C)C[C@@H]2Oc3ccc(NC(=O)c4ccncc4)cc3CC(=O)N([C@H](C)CO)C[C@H]2C)cc1	20.7% (active)
COC(=O)c1ccc(NC(=O)CSc2nc(N)c(NC(=O)c3ccc(Br)o3)c(=O)[nH]2)cc1	-4.82% (inactive)
O=C(c1ccccc1F)N1CC(=O)N2[C@H](CO)[C@H](c3ccc(-c4cccnc4)cc3)[C@H]2C1	8.17% (inactive)
COCC(=O)N1CC2(C1)CN(Cc1ccccc1F)[C@@H](CO)c1[nH]c3cc(OC)ccc3c12	11.2% (inactive)
